Assay [1] in a line: small molecules captured by biotinylated probe aFSTL3 – biochemical, small-molecule microarray, fluorescence 635/667, stem cell growth factor project, primary screen (AID 1064).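 Also: measures binding of the biotinylated anti-FSTL3 antibody to printed compounds.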 The note with it: higher = more signal.
The nature of assay [2]: binders from COS7 lysate, DM2A8 probe, primary screen, torsin A project, cell lysate, small-molecule microarray, fluorescence 635/667 (AID 1065). To be noted: higher = more signal, COS7 lysate expressing mutant human TOR1A.
A short description of assay [3]: small molecules captured by biotinylated probe aFGF2 – biochemical, small-molecule microarray, fluorescence 635/667, stem cell growth factor project, primary screen (AID 1067).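 Also: measures binding of biotinylated aFGF2 protein to printed compounds on slides; z-score merges feature fluorescence and signal-to-noise across triplicate slides.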 The note with it: higher = more signal.
Assay [4] is described as follows: small molecules captured by biotinylated probe aFGF10 – biochemical, small-molecule microarray, fluorescence 635/667, stem cell growth factor project, primary screen (AID 1071).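 Also: score merges 667 nm spot intensity and signal to noise from triplicate slides.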 To be noted: higher = more signal.
In assay [5] the target is Neurogenic locus notch homolog protein 2 (Homo sapiens) (UniProt Q04721). As to the kind of experiment: small molecules binding Notch2 protein – biochemical, small-molecule microarray, 635 nm fluorescence, stem cell growth factors, primary screen (AID 1073). To be noted: higher = more signal.
Chain of Neurogenic locus notch homolog protein 2 (Homo sapiens) (Q04721 whole entry, looked up, canonical isoform): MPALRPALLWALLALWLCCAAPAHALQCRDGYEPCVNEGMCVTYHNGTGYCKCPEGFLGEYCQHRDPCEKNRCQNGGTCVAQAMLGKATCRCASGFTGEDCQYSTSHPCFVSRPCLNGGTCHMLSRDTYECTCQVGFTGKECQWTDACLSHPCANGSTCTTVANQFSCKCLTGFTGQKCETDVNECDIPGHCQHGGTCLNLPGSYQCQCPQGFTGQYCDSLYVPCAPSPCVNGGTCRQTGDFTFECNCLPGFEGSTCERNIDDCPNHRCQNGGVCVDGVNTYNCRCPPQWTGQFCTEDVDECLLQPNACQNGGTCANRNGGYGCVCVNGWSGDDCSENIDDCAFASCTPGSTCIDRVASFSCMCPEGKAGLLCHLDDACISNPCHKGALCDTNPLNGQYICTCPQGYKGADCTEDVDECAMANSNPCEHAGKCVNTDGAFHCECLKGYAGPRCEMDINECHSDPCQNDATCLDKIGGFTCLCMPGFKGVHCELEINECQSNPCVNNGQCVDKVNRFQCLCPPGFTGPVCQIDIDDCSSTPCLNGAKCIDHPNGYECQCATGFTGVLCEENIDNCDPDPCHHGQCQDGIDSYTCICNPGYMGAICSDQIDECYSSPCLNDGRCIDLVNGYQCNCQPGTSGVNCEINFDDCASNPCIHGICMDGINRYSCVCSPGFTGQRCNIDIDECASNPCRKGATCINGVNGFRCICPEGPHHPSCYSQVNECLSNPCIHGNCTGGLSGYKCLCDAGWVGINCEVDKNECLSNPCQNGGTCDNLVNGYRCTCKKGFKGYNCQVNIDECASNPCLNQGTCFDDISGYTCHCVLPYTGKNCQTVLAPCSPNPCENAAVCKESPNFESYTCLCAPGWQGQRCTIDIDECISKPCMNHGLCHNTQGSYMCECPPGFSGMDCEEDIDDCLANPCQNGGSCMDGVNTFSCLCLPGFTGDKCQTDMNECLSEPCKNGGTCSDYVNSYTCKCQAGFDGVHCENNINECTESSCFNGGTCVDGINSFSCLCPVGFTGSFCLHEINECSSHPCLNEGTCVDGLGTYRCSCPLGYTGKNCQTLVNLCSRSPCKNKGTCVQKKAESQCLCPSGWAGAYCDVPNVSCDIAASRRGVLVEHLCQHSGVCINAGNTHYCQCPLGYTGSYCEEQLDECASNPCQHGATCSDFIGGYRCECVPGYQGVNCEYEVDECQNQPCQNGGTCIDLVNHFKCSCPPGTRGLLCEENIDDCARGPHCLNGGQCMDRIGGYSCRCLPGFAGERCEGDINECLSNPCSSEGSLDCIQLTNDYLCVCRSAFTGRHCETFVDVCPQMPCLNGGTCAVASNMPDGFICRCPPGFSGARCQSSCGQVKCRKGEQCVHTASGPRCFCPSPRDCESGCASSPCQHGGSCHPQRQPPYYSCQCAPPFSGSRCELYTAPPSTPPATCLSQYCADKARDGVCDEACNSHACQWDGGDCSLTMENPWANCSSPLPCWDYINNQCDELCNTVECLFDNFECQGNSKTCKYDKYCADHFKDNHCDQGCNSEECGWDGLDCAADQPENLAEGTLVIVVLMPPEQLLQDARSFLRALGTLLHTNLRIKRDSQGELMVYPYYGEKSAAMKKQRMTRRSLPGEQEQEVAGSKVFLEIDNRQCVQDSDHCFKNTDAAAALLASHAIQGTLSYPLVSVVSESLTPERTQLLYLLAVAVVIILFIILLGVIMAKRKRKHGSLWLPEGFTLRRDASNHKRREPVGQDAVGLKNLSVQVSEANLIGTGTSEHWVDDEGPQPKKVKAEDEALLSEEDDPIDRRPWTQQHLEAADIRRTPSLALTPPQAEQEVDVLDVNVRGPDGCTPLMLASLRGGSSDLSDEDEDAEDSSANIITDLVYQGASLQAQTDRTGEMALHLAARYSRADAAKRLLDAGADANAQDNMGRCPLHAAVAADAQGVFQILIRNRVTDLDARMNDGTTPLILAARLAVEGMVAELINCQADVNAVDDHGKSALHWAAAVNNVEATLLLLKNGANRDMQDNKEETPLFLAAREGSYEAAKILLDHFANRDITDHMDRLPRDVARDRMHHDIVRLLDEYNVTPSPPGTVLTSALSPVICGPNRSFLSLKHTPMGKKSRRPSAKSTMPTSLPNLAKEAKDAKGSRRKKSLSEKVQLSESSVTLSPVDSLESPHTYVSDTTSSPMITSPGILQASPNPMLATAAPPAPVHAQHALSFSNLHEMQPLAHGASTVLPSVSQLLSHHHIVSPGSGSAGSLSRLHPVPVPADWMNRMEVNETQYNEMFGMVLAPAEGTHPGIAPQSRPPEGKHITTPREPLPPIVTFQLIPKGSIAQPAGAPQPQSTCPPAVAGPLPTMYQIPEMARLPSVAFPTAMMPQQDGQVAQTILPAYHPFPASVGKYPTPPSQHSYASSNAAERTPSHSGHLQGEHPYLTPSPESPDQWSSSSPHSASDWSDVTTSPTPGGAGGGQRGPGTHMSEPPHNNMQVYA
The target of assay [6] is Pro-neuregulin-1, membrane-bound isoform (Homo sapiens) (UniProt Q02297). As to the kind of experiment: small molecules binding neuregulin-1 protein – biochemical, small-molecule microarray, fluorescence 635/667, psychiatric disease protein project, primary screen (AID 1075).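 Also: score combines 667 nm spot fluorescence with signal to noise.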 The note with it: NRG1 binding, 635 nm fluorescence, higher = more signal.
Assay [7] deals with Neuregulin-1 EGF-like domain. As to the kind of experiment: small molecules binding NRG1 EGF domain – biochemical, small-molecule microarray, 635 nm fluorescence, primary screen (AID 1081).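 Also: binding of the protein to compounds printed on small-molecule microarray slides.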 The note with it: higher = more signal.
The nature of assay [8]: FRG1 expression reporter modulators in myotubes – cell-based, C2C12 myotubes, firefly/Renilla luciferase, luminescence, FRG1 inhibition for FSHD, primary screen (AID 1084). To be noted: FRG1 promoter luciferase, higher = more signal, called active from +8 up or from −8 down.
Assay [9] in a line: small molecules captured by biotinylated probe aFST – biochemical, small-molecule microarray, fluorescence 635/667, stem cell growth factor project, primary screen (AID 1086).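 Also: score merges 667 nm fluorescence with signal-to-noise of each printed compound spot.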 To be noted: higher = more signal.
Assay [10] is described as follows: binders of probe aHhip on microarray, primary screen, stem cell growth factor project, biochemical, small-molecule microarray, fluorescence 635/667 (AID 1087).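 Also: score merges spot fluorescence at 667nm with spot signal to noise ratio.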 The note with it: higher = more signal.
In assay [11] the test system is PRMT1 (protein arginine N-methyltransferase 1). Kind of assay: small molecules binding arginine methyltransferase PRMT1 – biochemical, small-molecule microarray, 635 nm fluorescence, primary screen (AID 1088).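 Also: binding of Prmt1 protein to compounds spotted on small-molecule microarray slides.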 The note with it: higher = more signal.
A short description of assay [12]: growth effects on S. cerevisiae YJM789 – YJM789 clinical isolate, OD600, 24 h, basal, primary screen (AID 1089).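 Also: growth of clinical yeast isolate S. cerevisiae YJM 789 seeded 1000 cells per well; test concentration not given here.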 The note with it: higher = more signal, called active from +8 up or from −8 down.
A short description of assay [13]: S. pombe growth modifiers, basal conditions – strain 972, OD600, 24 h, no modulator, primary screen (AID 1090).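 Also: basal condition with compound alone and no growth modifier present; test concentration not given here.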 The note with it: S. pombe 972 growth, higher = more signal, called active from +8 up or from −8 down.
Assay [14] is described as follows: budding yeast growth modifiers under rapamycin – strain BY4716, OD600, 96 h, primary screen (AID 1091). Also: test concentration not given here. To be noted: S. cerevisiae BY4716 + rapamycin, higher = more signal, called active from +8 up or from −8 down.
Assay [15] addresses Torsin-1A-interacting protein 2 (Homo sapiens) (UniProt Q8NFQ8). As to the kind of experiment: small molecules binding lysate-expressed LULL1 – cell lysate, human LULL1 lysate, 635/667 nm fluorescence, primary screen (AID 1092).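 Also: probe is lysate of COS7 cells overexpressing human LULL1; score merges per-feature 667 nm fluorescence with signal-to-noise.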 The note with it: small-molecule microarray, hLULL1 lysate binding, 635 nm fluorescence; higher = more signal.
The nature of assay [16]: optical density change of DRC41 E. coli – strain DRC41, OD650, 24 h, E. coli filamentation project, primary screen (AID 1093).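 Also: MC1000 strain lacking acrAB efflux and sulA so SOS filamentation is blocked; test concentration not given here.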 To be noted: E. coli DRC41 growth, higher = more signal, called active from +8 up or from −8 down.
A short description of assay [17]: probe aLefty2 binding to arrayed compounds – biochemical, biotinylated probe, 635/667 nm fluorescence, primary screen (AID 1094).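 Also: score merges spot fluorescence near 667 nm with spot signal-to-noise ratio.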 The note with it: small-molecule microarray, higher = more signal.
Assay [18] deals with Noggin (protein binding on small-molecule microarray). Kind of assay: small molecules binding Noggin protein – biochemical, 635/667 nm fluorescence, primary screen (AID 1095).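 Also: score merges 667 nm feature fluorescence with signal to noise over triplicate slides.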 To be noted: 635 nm fluorescence, higher = more signal.
The target in assay [19] is Neurogenic locus notch homolog protein 3 (Homo sapiens) (UniProt Q9UM47). As to the kind of experiment: small molecules binding NOTCH3 protein – biochemical, 635/667 nm fluorescence, primary screen (AID 1096). To be noted: small-molecule microarray, 635 nm fluorescence, higher = more signal.
Chain of Neurogenic locus notch homolog protein 3 (Homo sapiens) (Q9UM47 whole entry, looked up): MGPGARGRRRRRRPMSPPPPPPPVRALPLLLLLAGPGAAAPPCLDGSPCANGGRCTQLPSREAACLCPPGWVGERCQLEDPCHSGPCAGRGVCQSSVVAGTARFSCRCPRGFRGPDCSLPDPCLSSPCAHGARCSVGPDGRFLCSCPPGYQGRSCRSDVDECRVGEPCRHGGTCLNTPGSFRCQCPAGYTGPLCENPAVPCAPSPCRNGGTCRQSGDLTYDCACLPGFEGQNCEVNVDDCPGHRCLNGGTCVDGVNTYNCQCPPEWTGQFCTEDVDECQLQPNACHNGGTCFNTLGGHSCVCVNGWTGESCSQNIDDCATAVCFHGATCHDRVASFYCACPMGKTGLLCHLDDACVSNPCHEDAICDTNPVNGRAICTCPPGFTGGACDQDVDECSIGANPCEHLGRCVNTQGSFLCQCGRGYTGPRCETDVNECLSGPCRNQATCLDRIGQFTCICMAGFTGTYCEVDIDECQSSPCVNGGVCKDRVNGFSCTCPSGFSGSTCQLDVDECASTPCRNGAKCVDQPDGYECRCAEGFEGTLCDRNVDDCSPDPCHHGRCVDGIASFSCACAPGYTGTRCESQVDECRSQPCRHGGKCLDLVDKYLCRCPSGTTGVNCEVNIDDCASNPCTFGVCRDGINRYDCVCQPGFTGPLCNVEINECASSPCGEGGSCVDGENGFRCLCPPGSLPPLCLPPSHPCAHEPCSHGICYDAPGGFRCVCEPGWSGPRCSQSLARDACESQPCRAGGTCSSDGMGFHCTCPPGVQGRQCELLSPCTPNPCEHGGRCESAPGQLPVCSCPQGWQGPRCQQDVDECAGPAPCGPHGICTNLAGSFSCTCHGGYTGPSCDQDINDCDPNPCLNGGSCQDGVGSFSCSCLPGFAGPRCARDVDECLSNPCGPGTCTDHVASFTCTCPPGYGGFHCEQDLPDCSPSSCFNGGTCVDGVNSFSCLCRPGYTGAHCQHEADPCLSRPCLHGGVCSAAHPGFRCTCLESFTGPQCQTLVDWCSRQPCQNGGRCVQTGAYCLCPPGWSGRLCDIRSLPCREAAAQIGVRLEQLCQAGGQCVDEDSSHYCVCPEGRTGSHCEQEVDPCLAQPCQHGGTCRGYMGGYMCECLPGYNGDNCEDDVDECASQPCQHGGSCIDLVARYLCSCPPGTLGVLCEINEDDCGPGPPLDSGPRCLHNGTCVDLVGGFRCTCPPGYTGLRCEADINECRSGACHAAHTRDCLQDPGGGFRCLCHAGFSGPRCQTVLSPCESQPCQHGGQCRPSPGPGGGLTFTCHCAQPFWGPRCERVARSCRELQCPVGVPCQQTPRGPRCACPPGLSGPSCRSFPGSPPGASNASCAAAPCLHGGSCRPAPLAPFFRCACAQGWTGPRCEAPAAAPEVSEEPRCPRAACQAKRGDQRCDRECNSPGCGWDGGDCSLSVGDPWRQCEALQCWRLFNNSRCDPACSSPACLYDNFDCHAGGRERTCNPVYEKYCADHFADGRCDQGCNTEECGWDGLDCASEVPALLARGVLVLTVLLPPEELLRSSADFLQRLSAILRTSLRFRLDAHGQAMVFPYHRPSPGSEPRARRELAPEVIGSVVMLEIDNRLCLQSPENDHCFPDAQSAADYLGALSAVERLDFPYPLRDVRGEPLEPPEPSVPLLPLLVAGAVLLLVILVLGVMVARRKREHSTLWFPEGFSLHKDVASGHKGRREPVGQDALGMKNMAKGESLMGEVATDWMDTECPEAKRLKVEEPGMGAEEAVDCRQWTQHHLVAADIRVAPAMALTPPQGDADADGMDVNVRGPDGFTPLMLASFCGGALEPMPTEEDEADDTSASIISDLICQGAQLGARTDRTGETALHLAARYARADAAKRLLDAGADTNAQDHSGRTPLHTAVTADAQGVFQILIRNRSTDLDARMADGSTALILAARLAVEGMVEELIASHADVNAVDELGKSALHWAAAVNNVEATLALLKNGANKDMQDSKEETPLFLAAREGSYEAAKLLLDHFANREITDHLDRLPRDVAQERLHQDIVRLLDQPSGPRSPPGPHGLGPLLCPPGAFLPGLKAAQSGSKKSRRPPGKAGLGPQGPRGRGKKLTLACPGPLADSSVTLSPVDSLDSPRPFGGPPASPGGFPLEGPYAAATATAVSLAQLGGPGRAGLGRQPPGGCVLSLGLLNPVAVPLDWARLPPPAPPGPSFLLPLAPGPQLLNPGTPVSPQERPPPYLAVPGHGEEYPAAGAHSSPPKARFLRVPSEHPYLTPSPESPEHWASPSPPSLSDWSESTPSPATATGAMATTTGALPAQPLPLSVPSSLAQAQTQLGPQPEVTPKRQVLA
Assay [20] in a line: probe aEGFR binding to arrayed compounds – biochemical, biotinylated probe, 635/667 nm fluorescence, primary screen (AID 1097).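 Also: probe is a biotinylated anti-EGFR antibody binding compounds printed on slides; score combines fluorescence near 667 nm and signal to noise of each spot.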 The note with it: small-molecule microarray, higher = more signal.

Molecules are shown by their SMILES. Calls of active or inactive are those of the source.

Consider `CC(C)N1CC=CC23O[C@@H]4C=CCOC(=O)[C@@H]4[C@H]2C(=O)N(CCO)[C@@H]3C1=O` (stereo not given in full), for which the composite z-score was 0.283 in assay [1]; -1.72 in assay [2]; -0.187 in assay [3]; -0.484 in assay [4]; -1.11 in assay [5]; 0.247 in [6]. For the same molecule, the composite z-score was 1.02 in assay [7]; -0.634 in assay [9]; -0.397 in assay [10]; 0.53 in assay [11]; 3.37 in [15]; -0.328 in assay [17]. Besides, the composite z-score in assay [18] is -0.431; in assay [19], 0.173; in assay [20] it was -0.287. Also, the z-score was 0.188 (inactive) in assay [8]; 1.14 (inactive) in assay [12]; 0.24 (inactive) in assay [13]; -0.938 (inactive) in assay [14]; 0.73 (inactive) in assay [16].

Turning to `CO[C@H]1O[C@H](CO)[C@@H](OC(=O)Nc2ccc3c(c2)OCO3)[C@H](OC(=O)Nc2ccccc2)[C@H]1OC(=O)Nc1ccccc1`, the composite z-score was -0.142 in [1]; 0.436 in assay [2]; 0.0166 in assay [3]; 1 in [4]; 0.828 in assay [5]; 1.12 in assay [6]. For the same molecule, the composite z-score was 1.35 in [7]; 0.697 in [9]; -0.0645 in assay [10]; 1.54 in [11]; 3.4 in assay [15]; -0.0702 in [17]. The composite z-score in assay [18] is 0.704; in assay [19] it was 1.15; in [20], -0.0354. Further, the z-score in [8] is 2.74 (inactive); in [12], 1.67 (inactive); in assay [13] it was 0.383 (inactive); in assay [14], 1.76 (inactive); in assay [16], -0.703 (inactive).

Regarding `C=CCNC(=O)[C@H]1[C@@H]2C(=O)O[C@@H](c3ccccc3)[C@@H](c3ccccc3)N2[C@@H](c2ccc(O)cc2)[C@]12C(=O)N(C(=O)OCCOC)c1ccc(C#CCCO)cc12`, the composite z-score in assay [1] was 0.174; in [2], 1.93; in assay [3], -0.154; in [4], 0.932; in assay [5], 0.0576; in assay [6] it was 1.33. The composite z-score in assay [7] was 1.32; in assay [9], -0.0024; in [10], -0.0618; in assay [11], 1.58; in [15] it was 2.97; in [17] it was -0.0916. Besides, the composite z-score is -0.176 in assay [18], -0.15 in assay [19] and -0.0163 in assay [20]. Further, the z-score in assay [8] was -4.26 (inactive); in assay [12], 1.16 (inactive); in [13] it was -0.47 (inactive); in assay [14], 0.804 (inactive); in [16], 1.07 (inactive).

Take `CCC[C@@H]1C=C(C(=O)O)[C@H](c2ccc(C)cc2)N1S(=O)(=O)c1ccc(C)cc1`: the composite z-score is -0.0973 in assay [1]; 0.0641 in [2]; 0.0485 in assay [3]; 0.854 in [4]; 1.35 in assay [5]; 1.79 in assay [6]. Further, the composite z-score in assay [7] was 1.26; in assay [9], 0.648; in assay [10], 0.099; in [11], 0.844; in assay [15] it was 3.68; in [17], 0.0943. Besides, the figures for the composite z-score in assay [18], in [19] and in assay [20] were -0.327, 0.62 and 0.0992, respectively. The z-score in assay [8] is -1.09 (inactive); in assay [12], -0.545 (inactive); in assay [13] it was 0.249 (inactive); in assay [14] it was -0.34 (inactive); in [16], -0.499 (inactive).

With `Cc1ccc(S[C@]2(C(=O)O)CC(=O)N(C3Cc4ccccc4C3)[C@@H]2c2ccc(CO)cc2I)cc1`, the composite z-score in assay [1] is 1.43; in assay [2], -0.269; in assay [3] it was -0.0692; in [4], 0.117; in assay [5], -0.634; in assay [6], 0.899. In addition, the composite z-score was 0.78 in assay [7]; -0.154 in [9]; -0.0581 in [10]; 0.46 in [11]; 2.32 in assay [15]; 0.125 in assay [17]. Also, the figures for the composite z-score in assay [18], in assay [19] and in [20] were -1.02, -0.891 and -0.132, respectively. The z-score is 0.788 (inactive) in [8]; -1.47 (inactive) in assay [12]; -1.01 (inactive) in assay [13]; 1.6 (inactive) in assay [14]; -0.263 (inactive) in assay [16].

Values taken from PubChem BioAssay.
